Among all 5,500 compounds or so, about 2,000 (36%) were called active. Inconclusive results (about 18%) are left out. Rule as the data show it: active = normalized growth mostly below about 0.91 (no sharp cut-off); inconclusive = no clear call, values can overlap the other calls; inactive = mostly above about 0.92. This is one part of the list.
Assay: chemical genetic growth profiling, strain panel (AID 1159580);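 also: tested at 20 µM; growth read once vehicle control cultures reached saturation at 30 °C; 1 = growth at the plate median or of vehicle wells; lower values mean less growth of the strain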
Conditions: S. cerevisiae deletion strains, growth OD

Measured: normalized growth

COc1ccc2ccc(=O)oc2c1CC=C(C)C
active: locus YAL026C, strain drs2, hits give low values 0.883 | locus YAL030W, strain snc1, hits give low values 0.92 | locus YBL061C, strain skt5, hits give low values 0.912 | locus YBR009C, strain hhf1, hits give low values 0.769 | locus YBR021W, strain FUR4, hits give low values 0.662 | locus YBR023C, strain chs3, hits give low values 0.843 | locus YBR229C, strain ROT2, hits give low values 0.885 | locus YBR231C, strain swc5, hits give low values 0.866 | locus YBR279W, strain paf1, hits give low values 0.929 | locus YCL011C, strain gbp2, hits give low values 0.787 | locus YCL016C, strain dcc1, hits give low values 0.891 | locus YCL029C, strain bik1, hits give low values 0.826 | locus YCL061C, strain MRC1, hits give low values 0.835 | locus YCL069W, strain vba3, hits give low values 0.919 | locus YCR088W, strain abp1, hits give low values 0.915 | locus YDL035C, strain GPR1, hits give low values 0.794 | locus YDL040C, strain nat1, hits give low values 0.91 | locus YDL074C, strain BRE1, hits give low values 0.752 | locus YDL101C, strain DUN1, hits give low values 0.768 | locus YDL192W, strain arf1, hits give low values 0.794 | locus YDR001C, strain nth1, hits give low values 0.909 | locus YDR101C, strain arx1, hits give low values 0.823 | locus YDR137W, strain rgp1, hits give low values 0.715 | locus YDR159W, strain sac3, hits give low values 0.771 | locus YDR162C, strain NBP2, hits give low values 0.645 | locus YDR318W, strain mcm21, hits give low values 0.741 | locus YDR388W, hits give low values 0.89 | locus YDR392W, strain spt3, hits give low values 0.396 | locus YDR502C, strain sam2, hits give low values 0.788 | locus YEL003W, strain gim4, hits give low values 0.832 | locus YEL061C, strain CIN8, hits give low values 0.774 | locus YER016W, strain bim1, hits give low values 0.91 | locus YER110C, hits give low values 0.873 | locus YER155C, strain BEM2 (second series), hits give low values 0.434 | locus YER155C, strain BEM2, hits give low values 0.657 | locus YER167W, strain BCK2, hits give low values 0.561 | locus YGL078C, strain dbp3, hits give low values 0.917 | locus YGL086W, strain mad1, hits give low values 0.844 | locus YGL167C, strain pmr1, hits give low values 0.908 | locus YGL227W, strain vid30, hits give low values 0.875 | locus YGL240W, strain doc1, hits give low values 0.701 | locus YGL248W, strain PDE1, hits give low values 0.704 | locus YGL253W, strain hxk2, hits give low values 0.818 | locus YGR135W, strain pre9, hits give low values 0.75 | locus YGR252W, strain gcn5, hits give low values 0.583 | locus YHR013C, strain ard1, hits give low values 0.801 | locus YHR030C, strain SLT2, hits give low values 0.831 | locus YHR079C, strain IRE1 (second series), hits give low values 0.896 | locus YHR094C, strain hxt1, hits give low values 0.898 | locus YHR129C, strain ARP1, hits give low values 0.741 | locus YHR142W, strain chs7, hits give low values 0.739 | locus YHR200W, strain rpn10, hits give low values 0.812 | locus YIL066C, strain RNR3, hits give low values 0.622 | locus YIL125W, strain kgd1, hits give low values 0.888 | locus YIR030C, strain dcg1, hits give low values 0.841 | locus YJL092W, strain hpr5, hits give low values 0.896 | locus YJL095W, strain BCK1, hits give low values 0.566 | locus YJL129C, strain trk1, hits give low values 0.866 | locus YJL134W, strain LCB3, hits give low values 0.921 | locus YJL164C, strain tpk1, hits give low values 0.883 | locus YJL166W, strain qcr8, hits give low values 0.803 | locus YJL187C, strain SWE1 (second series), hits give low values 0.783
inactive: locus YAL021C, strain ccr4, hits give low values 1.02 | locus YBR171W, strain sec66, hits give low values 0.896 | locus YDL005C, strain med2, hits give low values 0.948 | locus YDL185W, strain tfp1, hits give low values 0.928 | locus YDR069C, strain doa4, hits give low values 1.03 | locus YDR195W, strain ref2 1.02 | locus YDR297W, strain sur2, hits give low values 0.934 | locus YDR334W, strain swr1, hits give low values 0.936 | locus YDR335W, strain msn5, hits give low values 0.95 | locus YEL037C, strain rad23, hits give low values 0.935 | locus YEL061C, strain CIN8 (second series), hits give low values 0.921 | locus YER015W, strain faa2, hits give low values 0.935 | locus YER111C, strain swi4, hits give low values 0.942 | locus YFR010W, strain ubp6, hits give low values 0.923 | locus YGL173C, strain kem1, hits give low values 0.94 | locus YHR027C, strain rpn1, hits give low values 0.957 | locus YIL073C, strain SPO22, hits give low values 0.85 | locus YJL095W, strain BCK1 (second series), hits give low values 0.936 | locus YJL115W, strain asf1, hits give low values 0.967 | locus YJL154C, strain vps35, hits give low values 0.944 | locus YJL168C, strain set2, hits give low values 0.941

— PubChem BioAssay AID1159580 (chemical genetic matrix, 2015)
